Source: PubChem BioAssay
Mdm2 MdmX PPI – disrupts the human Mdm2-MdmX interaction | O15151+Q00987 | SaOS-2 split-luciferase Mdm2/MdmX complementation, luminescence | inhibition, % at 8 µM | 330,000 compounds, 3% hits;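 active = inhibition of at least 50% at 8 µM in the primary screen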
Target sequence (O15151 whole entry, looked up): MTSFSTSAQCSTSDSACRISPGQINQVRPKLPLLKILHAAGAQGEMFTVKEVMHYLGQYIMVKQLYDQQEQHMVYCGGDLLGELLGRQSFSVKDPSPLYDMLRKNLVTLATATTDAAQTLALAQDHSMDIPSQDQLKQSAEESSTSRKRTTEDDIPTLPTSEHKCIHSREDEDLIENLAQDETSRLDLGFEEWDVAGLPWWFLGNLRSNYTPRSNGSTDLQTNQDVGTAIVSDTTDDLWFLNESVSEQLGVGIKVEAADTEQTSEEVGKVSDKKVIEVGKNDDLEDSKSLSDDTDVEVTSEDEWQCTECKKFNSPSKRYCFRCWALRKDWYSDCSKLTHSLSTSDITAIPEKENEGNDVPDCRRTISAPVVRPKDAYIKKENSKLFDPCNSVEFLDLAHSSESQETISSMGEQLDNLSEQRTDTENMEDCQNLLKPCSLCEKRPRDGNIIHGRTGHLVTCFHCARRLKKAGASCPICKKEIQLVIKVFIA
Target sequence (Q00987 whole entry, looked up): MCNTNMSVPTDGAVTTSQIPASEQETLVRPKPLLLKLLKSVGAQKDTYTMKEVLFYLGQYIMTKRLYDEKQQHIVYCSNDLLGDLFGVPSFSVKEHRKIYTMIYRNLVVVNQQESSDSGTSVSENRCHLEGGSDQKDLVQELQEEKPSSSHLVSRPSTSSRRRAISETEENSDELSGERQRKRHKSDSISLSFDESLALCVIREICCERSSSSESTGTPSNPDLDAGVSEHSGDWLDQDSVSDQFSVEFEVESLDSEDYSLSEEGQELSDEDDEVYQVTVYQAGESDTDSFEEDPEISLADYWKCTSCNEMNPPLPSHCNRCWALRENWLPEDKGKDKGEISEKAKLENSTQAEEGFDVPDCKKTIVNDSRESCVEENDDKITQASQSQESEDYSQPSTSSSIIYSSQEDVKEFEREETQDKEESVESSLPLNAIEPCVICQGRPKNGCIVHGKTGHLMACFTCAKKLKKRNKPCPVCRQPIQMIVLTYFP
Beta cell apopt – beta cell apoptosis inhibition | INS-1E cytokine-induced death, ATP luminescence, 48 h; percent of positive-control rescue, neutral wells zero | protection from apoptosis, % (no concentration beside the values) | 300,000 compounds, 0.8% hits;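 active = Every replicate reaches about 75%, or at least half do and their mean reaches it too, limit read from the data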;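 also: 0% = cytokine-treated negative control wells and 100% = positive control rescue; higher means more ATP so stronger rescue from cytokine killing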
Gli-Sufu block – Gli-Sufu pathway antagonism. 340,000 compounds, 0.74% hits. Sufu-KO-LIGHT fibroblasts, Gli luciferase reporter luminescence. inhibition, % at 5 µM;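 active = inhibition above about 55%, limit read from the data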;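 also: 0% = DMSO-treated cells and 100% = wells with medium but no cells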
Jurkat NFkB inh – lowers PMA/ionomycin-induced NF-kB signal in Jurkat cells; 330,000 compounds, 0.53% hits; inhibition, % at 4 µM; PMA/ionomycin-induced NF-kB luciferase reporter, luminescence; AID 435003; in the data active = inhibition above about 50%
697 NFkB inh – inhibitors of the PMA/ionomycin-induced NF-kB reporter in 697 B cells; inhibition, % at 4 µM; AID 435022; 330,000 compounds, 0.33% hits; 697 B-cell NF-kB luciferase reporter, 16 h; in the data active = inhibition above about 35%
Mdm2 MdmX conf – human Mdm2/MdmX binding inhibition, confirmed; shares compounds with Mdm2 MdmX PPI; luminescent assay; inhibition, % at 8 µM; 10,000 compounds, 55% hits; AID 489028; in the data active = inhibition above about 40%
FLuc counter – full-length luciferase inhibition in Mdm2/MdmX counter-screen | inhibition, % at 8 µM | shares compounds with Mdm2 MdmX PPI | 6,200 compounds, 77% hits | SaOS-2 full-length luciferase counterscreen, luminescence;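 active = mean inhibition at 8 µM reaching about 37%, which flags the compound as non-specific, limit read from the data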;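 also: p53-null SaOS-2 cells with luciferase driven by a doxycycline-inducible promoter; compound on cells about two nights before reading with doxycycline added after day one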
An asterisk follows results filed as active. Shown are actives, neighbours in structure and some others; about 4% of the full set was active somewhere.

`Cc1cccc(C(=O)Nc2ccccc2SCC2CSc3nc4ccccc4c(=O)n32)c1` (centres undefined) gave Mdm2 MdmX PPI 63*, Gli-Sufu block 8, Jurkat NFkB inh -15, 697 NFkB inh -137, Mdm2 MdmX conf 44* and FLuc counter 107*.
Screening COc1cccc(-c2nnc3n2N=C(C(C)(C)C)CS3)c1 returned Mdm2 MdmX PPI 85*, Beta cell apopt -48, Gli-Sufu block -10, Jurkat NFkB inh 49, 697 NFkB inh 5, Mdm2 MdmX conf 99* and FLuc counter 51*.
Cc1nc2sccn2c(=O)c1S(=O)(=O)NC(C)c1ccccc1 (centres undefined) was read as Mdm2 MdmX PPI -30, Beta cell apopt -3, Gli-Sufu block -32, Jurkat NFkB inh -11 and 697 NFkB inh -12.
For OCCNc1c2ccccc2nc2ccccc12 the results were Mdm2 MdmX PPI 61*, Gli-Sufu block -16, Jurkat NFkB inh 35, 697 NFkB inh 20, Mdm2 MdmX conf 56* and FLuc counter 37*.
`CSc1cccc(NC(=S)NC(=O)c2cccnc2)c1` gave Mdm2 MdmX PPI 25, Beta cell apopt -4, Gli-Sufu block -9, Jurkat NFkB inh -9 and 697 NFkB inh 1.
O=C(OCc1c(-c2ccccc2)ncc2ccccc12)c1ccc(C(F)(F)F)cc1 was read as Mdm2 MdmX PPI 78*, Beta cell apopt 6, Gli-Sufu block 6, Jurkat NFkB inh 21, 697 NFkB inh 0 and Mdm2 MdmX conf 0.
Screening Cc1nnc(N2CCCC(C(=O)NCc3ccccc3F)C2)c2nn(-c3ccccc3)c(C)c12 (centres undefined) returned Mdm2 MdmX PPI 68*, Beta cell apopt 2, Gli-Sufu block 28, Jurkat NFkB inh 14, 697 NFkB inh -6 and Mdm2 MdmX conf 30.
COc1ccc(OCCCC(=O)Nc2nc(-c3ccccn3)cs2)cc1 was read as Mdm2 MdmX PPI 29, Beta cell apopt 6, Gli-Sufu block 0, Jurkat NFkB inh 1 and 697 NFkB inh -7.
`Cc1ncc(CO)c2cc(C(=O)Nc3cccc(F)c3)c(=Nc3cccc(C(N)=O)c3)oc12` gave Mdm2 MdmX PPI 23, Beta cell apopt 13, Gli-Sufu block 4, Jurkat NFkB inh -13 and 697 NFkB inh -7.
For Cc1ccc(OCC(=O)Nc2ccc(O)c(-c3nc4ccccc4o3)c2)cc1 the results were Mdm2 MdmX PPI 92*, Beta cell apopt 7, Gli-Sufu block -16, Jurkat NFkB inh -13, 697 NFkB inh -3, Mdm2 MdmX conf 47* and FLuc counter 108*.
For Cc1ccc(C(C)C)cc1OCCCCN1CCCC1 the results were Mdm2 MdmX PPI 17, Beta cell apopt 3, Gli-Sufu block 4, Jurkat NFkB inh 0 and 697 NFkB inh -9.
O=C(Nc1ccccc1NC(=O)c1c(F)c(F)c(F)c(F)c1F)c1c(F)c(F)c(F)c(F)c1F was read as Mdm2 MdmX PPI 54*, Beta cell apopt 0, Gli-Sufu block 1, Jurkat NFkB inh -1, 697 NFkB inh 2, Mdm2 MdmX conf 32 and FLuc counter 41*.
For Cc1ccc(Nc2c(-c3ccccn3)nc3cc(C)ccn23)cc1 the results were Mdm2 MdmX PPI 92*, Beta cell apopt 103*, Gli-Sufu block 31, Jurkat NFkB inh 9, 697 NFkB inh -5, Mdm2 MdmX conf 89* and FLuc counter 55*.
Cc1cccc(N=C2NC(=O)/C(=C3/C(=O)N(C)c4ccccc43)S2)c1C was read as Mdm2 MdmX PPI 0, Beta cell apopt 5, Gli-Sufu block 8, Jurkat NFkB inh 4 and 697 NFkB inh 19.
For O=C(c1ccccc1F)N1CCN(c2cccc(C(F)(F)F)c2)CC1 the results were Mdm2 MdmX PPI 16, Beta cell apopt 0, Gli-Sufu block 16, Jurkat NFkB inh -9 and 697 NFkB inh -18.
CO/N=C/NC(=O)N1OC[C@@H]2COc3ccc4ccccc4c3[C@@H]21 was read as Mdm2 MdmX PPI 22, Beta cell apopt -1, Gli-Sufu block -3, Jurkat NFkB inh -2 and 697 NFkB inh 20.
O=C(CN1CCCC1)Nc1ccc(-c2nc3cc(NC(=O)CN4CCCC4)ccc3o2)cc1 was read as Mdm2 MdmX PPI 92*, Beta cell apopt 10, Gli-Sufu block -8, Jurkat NFkB inh -80, 697 NFkB inh -54, Mdm2 MdmX conf 64* and FLuc counter 52*.
O=C(COC(=O)Cn1cnc2ccccc21)Nc1ccc(F)c(F)c1 was read as Mdm2 MdmX PPI -18, Beta cell apopt -8, Gli-Sufu block -4, Jurkat NFkB inh -6 and 697 NFkB inh -40.
`Cc1ccc(NS(=O)(=O)c2ccc(-c3ccc(=O)[nH]n3)o2)cc1N(C)C` gave Mdm2 MdmX PPI 15, Beta cell apopt -7, Gli-Sufu block -14, Jurkat NFkB inh -5 and 697 NFkB inh -15.
Cc1nc(Cl)c(C(=O)NC(=O)Nc2cccc(C(F)(F)F)c2)c(C)c1[N+](=O)[O-] was read as Mdm2 MdmX PPI 57*, Beta cell apopt 38, Gli-Sufu block 2, Jurkat NFkB inh 1, 697 NFkB inh 16 and Mdm2 MdmX conf 17.
COc1ccc2c(c1)c1ncn(CCc3ccccc3)c(=O)c1n2C was read as Mdm2 MdmX PPI 6, Beta cell apopt -9, Gli-Sufu block 0, Jurkat NFkB inh -4 and 697 NFkB inh -16.
NC(=O)CSc1nnc(-c2ccccc2F)n1C1CC1 was read as Mdm2 MdmX PPI -7, Beta cell apopt -7, Gli-Sufu block -23, Jurkat NFkB inh 12 and 697 NFkB inh 15.
For Cn1c(=O)c(C(=O)CCl)c(N)n(Cc2ccccc2)c1=O the results were Mdm2 MdmX PPI 58*, Beta cell apopt 1, Gli-Sufu block 1, Jurkat NFkB inh -2, 697 NFkB inh 23, Mdm2 MdmX conf 46* and FLuc counter 86*.
Screening NS(=O)(=O)c1ccc2nc(NC(=O)c3ccc4c(c3)OCCO4)sc2c1 returned Mdm2 MdmX PPI 76*, Beta cell apopt -8, Gli-Sufu block 0, Jurkat NFkB inh 1, 697 NFkB inh -2 and Mdm2 MdmX conf 24.
For CN1C(=O)NC(c2ccccc2[N+](=O)[O-])C2=C1CCCC2=O (centres undefined) the results were Mdm2 MdmX PPI 2, Beta cell apopt 1, Gli-Sufu block 6, Jurkat NFkB inh -7 and 697 NFkB inh 2.
Cc1ccccc1NC(=S)NCc1ccc2[nH]c3c(c2c1)CCCC3 was read as Mdm2 MdmX PPI 65*, Gli-Sufu block 4, Jurkat NFkB inh 8, 697 NFkB inh -1 and Mdm2 MdmX conf 32.
